According to PubChem BioAssay (NCI):
About 83,000 compounds went through this panel and 20% of them were active in at least one assay; those are over-represented in the sample as a whole.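 Treatment: one concentration, 48 hours, 96-well format. Scoring: percent growth, with anything below 10 considered active.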 Values without a mark were called inactive. The source made the active and inactive calls.

The molecules below were run on CCRF-CEM leukemia (assay: NCI-60 one-dose screen, 48 h (100 = growth as untreated, 0 = no growth, -100 = all killed)). Settings: 10 µM unless noted.
Description: Growth inhibition of the CCRF-CEM human tumor cell line is measured as a screen for anti-cancer activity. Cells are grown in 96 well plates and exposed to the test compound for 48 hours. Compounds are tested at a single concentration, which is 10^-5 M for most compounds. The reported endpoint is percent growth (GI% or GIPRCNT), where numbers from 0 - 100% represent growth inhibition, and numbers from -100% - 0 represent cell death. For example, a value of 40 represents 60% growth inhibition. A value of 0 means no net growth occurred over the course of the experiment. A value of -40 indicates 40% of cells at the beginning of the experiment died by the end of the experiment. A value of -100 means all cells are dead at the end of the experiment.
NCI-60 Human Tumor Cell Lines Screen was performed using the standard one-dose NCI protocol, which is described in more detail at https://dtp.cancer.gov/discovery_development/nci-60/default.htm.
Compounds with GIPRCNT values below 10 were considered active. Activity score was based on GIPRCNT using the following formula: […]
Score is 0 for GIPRCNT values of 100 or above, 50 for GIPRCNT values of 0, and 100 for GIPRCNT values of -100.
For COc1ccc2[nH]c(O)c(N=NC(=O)COc3ccc(NC(=O)Nc4ccccc4)cc3)c2c1, the growth was 77.9%. In the case of CCOC(=O)c1ccc(Nc2nc(NN)nc(-c3ccc(OC)cc3)c2C#N)cc1, the growth is reported as -5.35% (active). Molecule O=C(c1ccc(OCCN2CCOCC2)cc1)C1[C@H](c2ccc(Cl)cc2)[C@@H](c2ccccc2)NC12C(=O)Nc1ccc(Br)cc12 (stereo not given in full) has a growth of 20.7%. C=C1CCC2C3(C)COC(c4ccccc4F)OC3CCC2(C)C1CC(O)C1=CCOC1=O (stereo not given) was tested, and the growth was 16.7%. CC1(C)CC[C@]2(C(=O)O)CC[C@]3(C)C(=CCC4[C@@]5(C)C[C@@H](O)[C@@H]6OC(c7ccccc7F)OC[C@@]6(C)C5CC[C@]43C)C2C1 (stereo not given in full) showed a growth of 17%. O=C(Nc1ccccc1)N1CCN(c2cc(-c3cn(-c4ccccc4)nc3-c3cccc(O)c3)ccn2)CC1 gave a growth of 36.8%. With CC(=O)Nc1ccc(C(=O)NC(=S)Nc2ccc(S(N)(=O)=O)cc2)cc1 the growth was 100%. COc1ccc(-c2nc3cc(C)ccc3n2CC(=O)N=Nc2c(O)[nH]c3ccccc23)cc1 was tested, and the growth was 79.1%. Molecule COc1ccc(N2N=C(c3ccc4c(c3)OCO4)CC2c2cccc(NC(=O)CCCNS(=O)(=O)c3ccc(F)cc3)c2)cc1 (stereo not given) has a growth of 53.5%. Molecule CN1CCN(c2ccc(C(=O)/C=C/c3ccc(Br)cc3)cc2)CC1 has a growth of 18.2%. CC(/C=C1\SC(=S)N(CCCC(=O)NC(CC(C)C)C(=O)O)C1=O)=C\c1ccccc1 (stereo not given) showed a growth of 89.7%. With COc1ccc(C(SCCNCc2cc(N(C)C)ccn2)(c2ccccc2)c2ccccc2)cc1 the growth was 4.47% (active). COc1ccc(/C=C/c2nc3ccccc3nc2Nc2cccc(C)c2)cc1 gave a growth of 98.7%. In the case of Cc1cc2c(cc1Cl)C(=O)/C(=C/c1ccccc1)O2, the growth is reported as 4.91% (active). In the case of O=C1c2c(c3c4cc(F)ccc4oc3c3[nH]c4ccc(Br)cc4c23)C(=O)N1O, the growth is reported as 9.46% (active). Cn1cc(-c2nc(N)nnc2-c2c[nH]c3ccc(Br)cc23)c2cccnc21 gave a growth of 36.1%. Work on COc1ccc2[nH]c(=O)c(CSc3nccc(-c4ccc(OC)c(OC)c4)n3)cc2c1 yielded a growth of 31.3%. Cn1cc(-c2cc(N)n3nc(-c4cn(C)c5ncccc45)cc3n2)c2cccnc21 was tested, and the growth was 85.2%. In the case of COc1ccc(C(=O)/C=C/c2cccc(Cl)c2)cc1S(N)(=O)=O, the growth is reported as 6.96% (active). With O=C(COc1ccc(NC(=O)Nc2ccc(Cl)cc2)cc1)N/N=C/c1ccccc1 the growth was -13.7% (active). Molecule COc1cc2oc(-c3cccc(C(=O)Nc4ccc(Cl)cc4)c3)cc(=O)c2c(OCCNC(=O)[C@@H](N)CCC(=O)O)c1OC has a growth of 75.6%. For C=CC(=O)Nc1ccc(C)c(Oc2ccc(Cl)cc2)c1, the growth was 57.9%. COC(=O)C[C@](O)(CCCC(C)(C)O)C(=O)O[C@H]1C(OC)=C[C@@]23CCCN2CCc2cc4c(cc2[C@@H]13)OCO4 was tested, and the growth was -5.84% (active). With C=C1CC[C@@H]2[C@]3(C)COC(c4cn(-c5ccccc5)nc4-c4ccccc4)O[C@@H]3CC[C@@]2(C)[C@@H]1C/C=C1/C(=O)OC[C@H]1O (stereo not given in full) the growth was 31.5%. CCOc1ccc(-c2c(C#N)c(-c3ccc(Cl)cc3)nc3n[nH]c(-c4ccc(Cl)cc4)c23)cc1OC showed a growth of 33.7%. With COc1cccc(/C=C/C(=O)c2ccc(OC)c(S(N)(=O)=O)c2)c1 the growth was 2.26% (active). Work on CCOC(=O)COc1c(OC)c(OC)cc2oc(-c3cccc(C(=O)Nc4ccc(Cl)cc4)c3)cc(=O)c12 yielded a growth of 31.1%. With Brc1ccc(-c2n(Cc3ccc4ccccc4c3)c(-c3ccccc3)c(-c3ccccc3)[n+]2Cc2ccc3ccccc3c2)cc1 the growth was -10.5% (active). CC(=O)OC[C@@]1(C)C2CC[C@]3(C)C(CC=C4C5CC(C)(C)CC[C@]5(C(=O)Nc5ccc(Br)cc5)CC[C@]43C)[C@@]2(C)C[C@@H](OC(C)=O)[C@@H]1OC(C)=O (stereo not given in full) was tested, and the growth was 28.7%. For Cc1ccc(C(=O)NN2C(=O)/C(=C/C=C/c3ccc([N+](=O)[O-])o3)SC2=S)cc1, the growth was 4.08% (active). Cc1c(C(=O)NNC(=O)c2ccc(Cl)cc2)nnn1-c1ccc(Br)cc1 was tested, and the growth was 90.3%. For COc1cc(/C=C/C(=O)c2nnn(-c3ccc(Cl)cc3)c2C)cc(OC)c1OC, the growth was -19.2% (active). CC(=O)Oc1ccccc1C(=O)[Se]CC(=O)Nc1cccc(C(F)(F)F)c1 gave a growth of 24.6%. Work on N#Cc1c(-c2cccc(O)c2O)cc(-c2ccc3ccccc3c2)[nH]c1=O yielded a growth of 13.4%. Molecule O=c1oc2ccc(Br)cc2cc1C1=CSc2nc3sc4c(c3c(=O)n2N=C1)CCCC4 has a growth of 84.4%. O=c1cc(-c2ccccc2)oc2cc(OCCCC[P+](c3ccccc3)(c3ccccc3)c3ccccc3)cc(O)c12 was tested, and the growth was -75.9% (active). With COC1=C[C@]23CCC(=O)N2CCc2cc4c(cc2[C@@H]3[C@@H]1OC(=O)[C@H](C)O)OCO4 the growth was 1.16% (active). In the case of COc1ccc(NC(=O)[C@H](C)N)cc1C(=O)Nc1cccc(C2CC(=O)c3c(cc(OC)c(OC)c3OC)O2)c1 (stereo not given in full), the growth is reported as 57.4%. With CC1(c2cc3cc(Br)ccc3oc2=O)NC(=O)c2c(/C=C/C(=O)OC3CC4CCC3(C)C4(C)C)cccc2N1 (stereo not given) the growth was 82.2%. For C=C1CC[C@@H]2[C@]3(C)COC(c4ccco4)O[C@@H]3CC[C@@]2(C)[C@@H]1C/C=C1/C(=O)OCC1OC(C)=O (stereo not given in full), the growth was -19.8% (active).
